Screen size: about 31,000 compounds; about 360 (1.2%) were called active. The sample holds actives, similar compounds and a random draw of the others, so the mix is not that of the screen. How the calls were made is not given here.
Each molecule was assayed against DNA-binding protein inhibitor ID-4 (Homo sapiens) (UniProt P47928) (assay: PubChem AID 624137). Details: small molecule microarray, Flag-ID4 binding, fluorescence F/B.
Sequence of DNA-binding protein inhibitor ID-4 (Homo sapiens) (P47928 whole entry, looked up): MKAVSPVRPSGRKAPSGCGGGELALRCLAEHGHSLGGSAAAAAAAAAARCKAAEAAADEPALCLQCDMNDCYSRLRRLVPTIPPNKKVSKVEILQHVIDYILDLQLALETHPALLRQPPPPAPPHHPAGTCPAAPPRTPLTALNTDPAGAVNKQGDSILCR
With `O=C(NCC[C@H]1CC[C@@H](NC(=O)C2CCCCC2)[C@@H](CO)O1)c1ccc(F)cc1` the outcome was “inactive”.
With `C[C@@H]1CN([C@H](C)CO)C(=O)c2cc(C#CC3CC3)cnc2O[C@H]1CN(C)C(=O)CC1CC1` the outcome was “inactive”.
For `COc1cccc(-c2ccc3c(c2)O[C@H](CN(C)Cc2ccncc2)[C@H](C)CN([C@H](C)CO)S3(=O)=O)c1`, the outcome was “inactive”.
`O=C(C[C@@H]1C=C[C@H](NC(=O)CN2CCOCC2)[C@@H](CO)O1)NCc1cccc(F)c1` was tested, and the outcome was “inactive”.
In the case of `O=C(C[C@H]1C=C[C@@H](NC(=O)C2CC2)[C@H](CO)O1)NCC1CC1`, the outcome is reported as “inactive”.
In the case of `COc1ccc(NC(=O)Cc2nc(-c3cc4ccccc4oc3=O)cs2)cc1`, the outcome is reported as “inactive”.
With `C[C@H](CO)N1C[C@H](C)[C@@H](CN(C)C(=O)c2cnccn2)Oc2ncc(-c3ccccc3F)cc2C1=O` the outcome was “inactive”.
In the case of `O=C(C[C@@H]1C=C[C@@H](NC(=O)Nc2cccc(F)c2)[C@H](CO)O1)NCC1CCCCC1`, the outcome is reported as “inactive”.
In the case of `CO[C@@H]1CN(C)C(=O)c2cc(NC(=O)c3ccccc3F)ccc2OC[C@@H](C)N(CC2CC2)C[C@H]1C`, the outcome is reported as “inactive”.
With `CC(C)CC#Cc1cnc2c(c1)C(=O)N([C@@H](C)CO)C[C@H](C)[C@@H](CN(C)C(=O)c1cccc(F)c1)O2` the outcome was “inactive”.
For `CCC(=O)N[C@H]1CC[C@@H](CC(=O)NCc2cc(F)cc(F)c2)O[C@@H]1CO`, the outcome was “inactive”.
`C[C@@H]1CN([C@H](C)CO)C(=O)c2cc(C#CC3CC3)cnc2O[C@@H]1CN(C)Cc1ccccn1` was tested, and the outcome was “inactive”.
With `COc1cccc(/C=C(\C#N)C(=O)Nc2c(C)n(C)n(-c3ccccc3)c2=O)c1` the outcome was “inactive”.
For `O=C(C[C@@H]1CC[C@@H](NC(=O)C2CC2)[C@@H](CO)O1)NCc1ccccc1Cl`, the outcome was “inactive”.
In the case of `O=C(C[C@H]1CC[C@H](NC(=O)C2CCC2)[C@@H](CO)O1)NCCCN1CCOCC1`, the outcome is reported as “inactive”.
In the case of `O=C(CCN1CCCCC1)N[C@@H]1C=C[C@@H](CC(=O)N2CCC(Cc3ccccc3)CC2)O[C@H]1CO`, the outcome is reported as “inactive”.
`C[C@H](CO)N1C[C@H](C)[C@H](CN(C)Cc2ccncc2)Oc2ccc(NC(=O)Cc3cn(C)c4ccccc34)cc2CC1=O` was tested, and the outcome was “inactive”.
With `O=[N+]([O-])c1ccccc1CN1CCN(Cc2cccc(Oc3ccccc3)c2)CC1` the outcome was “inactive”.
`COC(=O)Cc1csc(Nc2c(C)n(C)n(-c3ccccc3)c2=O)n1` was tested, and the outcome was “inactive”.
With `C[C@@H]1CN([C@H](C)CO)C(=O)c2cc(C#Cc3cccc(F)c3)cnc2O[C@H]1CN(C)Cc1ccccn1` the outcome was “inactive”.
For `C[C@@H]1CN([C@H](C)CO)C(=O)c2cc(C3=CCCC3)cnc2O[C@H]1CN(C)C`, the outcome was “inactive”.
With `C[C@H]1CN([C@@H](C)CO)S(=O)(=O)c2ccc(-c3ccccc3F)cc2O[C@H]1CN(C)C(=O)C1CC1` the outcome was “inactive”.
With `C[C@@H]1CN([C@@H](C)CO)C(=O)c2cc(/C=C/c3ccccc3)cnc2O[C@@H]1CN(C)C(=O)CN(C)C` the outcome was “inactive”.
For `CN(C)c1ccc2c(c1)[C@H]1C[C@H](CC(=O)NCc3ccc(Cl)cc3)O[C@H](CO)[C@H]1O2`, the outcome was “inactive”.
`COc1ccccc1-c1cnc2c(c1)C(=O)N([C@@H](C)CO)C[C@H](C)[C@H](CN(C)C(=O)c1ccncc1)O2` was tested, and the outcome was “inactive”.
With `C[C@@H]1CN([C@H](C)CO)C(=O)c2cc(-c3ccccc3F)cnc2O[C@H]1CN(C)C(=O)CN(C)C` the outcome was “inactive”.
In the case of `CC(C)C#Cc1ccc2c(c1)O[C@@H](CN(C)CC1CCOCC1)[C@H](C)CN([C@H](C)CO)S2(=O)=O`, the outcome is reported as “inactive”.
In the case of `CO[C@H](CN(C)S(=O)(=O)c1ccc(C)cc1)[C@@H](C)CN(Cc1ccccc1Cl)[C@@H](C)CO`, the outcome is reported as “inactive”.
In the case of `C[C@H](CO)N1C[C@H](C)[C@H](CN(C)C(=O)Nc2ccccc2)Oc2ccc(NC(=O)CCN3CCOCC3)cc2CC1=O`, the outcome is reported as “inactive”.
With `O=C(C[C@@H]1CC[C@H](NC(=O)C2CCC2)[C@@H](CO)O1)NC1CCCCC1` the outcome was “inactive”.
With `C[C@@H]1CN([C@@H](C)CO)C(=O)Cc2cc(NC(=O)Cc3cn(C)c4ccccc34)ccc2O[C@H]1CN(C)Cc1ccc(C(=O)O)cc1` the outcome was “inactive”.
`O=C(C[C@H]1CC[C@@H](NC(=O)c2ccncc2)[C@@H](CO)O1)NCC1CC1` was tested, and the outcome was “inactive”.
For `C/C=C/c1ccc2c(c1)O[C@@H](CN(C)CC1CCOCC1)[C@@H](C)CN([C@H](C)CO)S2(=O)=O`, the outcome was “inactive”.
`O=C(C[C@@H]1C=C[C@@H](NC(=O)c2ccccn2)[C@@H](CO)O1)NCc1cc(F)cc(F)c1` was tested, and the outcome was “inactive”.
In the case of `CCC(=O)N(C)C[C@H]1Oc2cc(/C=C/c3ccccc3)ccc2S(=O)(=O)N([C@H](C)CO)C[C@H]1C`, the outcome is reported as “inactive”.
`Cc1cccc(NC(=O)CSc2nnc(-c3ccccc3)n2C2CCCCC2)c1C` was tested, and the outcome was “inactive”.
In the case of `C[C@@H]1CN([C@H](C)CO)S(=O)(=O)c2ccc(-c3cccc(C#N)c3)cc2O[C@@H]1CN(C)C(=O)Nc1ccccc1F`, the outcome is reported as “active”.
For `N#Cc1c(NC(=O)CCn2cnc3ccccc3c2=O)sc2c1CCCC2`, the outcome was “inactive”.
`C[C@@H]1CN([C@@H](C)CO)C(=O)c2cc(C3=CCCC3)cnc2O[C@H]1CN(C)Cc1ccccc1F` was tested, and the outcome was “inactive”.
With `C[C@H]1CN([C@@H](C)CO)C(=O)c2cc(C3=CCCC3)cnc2O[C@@H]1CN(C)Cc1cccnc1` the outcome was “inactive”.
With `C/C=C/c1ccc2c(c1)O[C@H](CN(C)C)[C@H](C)CN([C@H](C)CO)S2(=O)=O` the outcome was “inactive”.
With `C[C@@H]1CN([C@H](C)CO)C(=O)c2cc(C#CC3CCCC3)cnc2O[C@H]1CN(C)C(=O)C1CC1` the outcome was “inactive”.
With `C[C@@H]1CN([C@H](C)CO)C(=O)c2cc(C#CCC3CCCC3)cnc2O[C@H]1CN(C)C(=O)c1cnccn1` the outcome was “inactive”.
With `C[C@H](CO)N1C[C@H](C)[C@H](CN(C)CC2CC2)Oc2cc(-c3ccc(F)cc3)ccc2S1(=O)=O` the outcome was “inactive”.
With `C[C@H]1CN([C@@H](C)CO)C(=O)c2cc(Br)cnc2O[C@@H]1CN(C)C(=O)c1ccccc1F` the outcome was “inactive”.
For `O=C(CSc1nccc(=O)[nH]1)Nc1cccc(Br)c1`, the outcome was “inactive”.
With `CN(C)C(=O)C[C@H]1CC[C@@H](NC(=O)Nc2cccc(F)c2)[C@H](CO)O1` the outcome was “inactive”.
In the case of `C[C@@H]1CN([C@H](C)CO)C(=O)c2cc(-c3ccc(C#N)cc3)cnc2O[C@@H]1CN(C)CC1CC1`, the outcome is reported as “inactive”.
In the case of `CC(C)c1cn(CC[C@@H]2CC[C@@H](NC(=O)C3CCC3)[C@@H](CO)O2)nn1`, the outcome is reported as “inactive”.
`C[C@@H]1CN([C@@H](C)CO)C(=O)Cc2cc(NC(=O)Cc3ccccc3)ccc2O[C@H]1CN(C)Cc1ccc(C(=O)O)cc1` was tested, and the outcome was “active”.
For `C[C@H](CO)N1C[C@H](C)[C@@H](CN(C)C(=O)C2CC2)Oc2ncc(-c3cccc(F)c3)cc2C1=O`, the outcome was “inactive”.
With `COc1cccc(S(=O)(=O)N[C@H]2C=C[C@H](CC(=O)NC3Cc4ccccc4C3)O[C@H]2CO)c1` the outcome was “inactive”.
`COc1ccccc1-c1ccc2c(c1)O[C@H](CN(C)C(=O)c1cccnc1)[C@@H](C)CN([C@H](C)CO)S2(=O)=O` was tested, and the outcome was “inactive”.
For `C[C@H](CO)N1C[C@H](C)[C@H](CN(C)C)Oc2cc(C#Cc3ccccc3F)ccc2S1(=O)=O`, the outcome was “inactive”.
In the case of `C[C@@H]1CN([C@H](C)CO)C(=O)c2cc(-c3cccc(F)c3)cnc2O[C@@H]1CN(C)C`, the outcome is reported as “inactive”.
For `Cc1ccccc1-c1ccc2c(c1)O[C@H](CN(C)C)[C@@H](C)CN([C@H](C)CO)S2(=O)=O`, the outcome was “inactive”.
For `O=C(C[C@H]1CC[C@@H](NC(=O)Cc2ccccn2)[C@H](CO)O1)NCCc1ccccc1`, the outcome was “inactive”.
For `C[C@@H]1CN([C@@H](C)CO)C(=O)c2cc(C#CCN(C)C)cnc2O[C@@H]1CN(C)Cc1ccccn1`, the outcome was “inactive”.
`C[C@@H]1CN([C@H](C)CO)C(=O)c2cc(C#CC3CCCC3)cnc2O[C@H]1CN(C)S(C)(=O)=O` was tested, and the outcome was “inactive”.
For `C[C@@H]1CN([C@@H](C)CO)C(=O)c2cc(-c3ccccc3F)cnc2O[C@@H]1CN(C)Cc1cccc(F)c1`, the outcome was “inactive”.
For `O=C(CSc1nnc(-c2ccccc2)n1-c1ccccc1)c1ccc(F)cc1`, the outcome was “inactive”.
For `Cc1ccc(-c2ccc3c(c2)O[C@H](CN(C)C)[C@@H](C)CN([C@@H](C)CO)S3(=O)=O)cc1`, the outcome was “inactive”.
With `COc1ccccc1-c1cnc2c(c1)C(=O)N([C@@H](C)CO)C[C@@H](C)[C@H](CN(C)Cc1cccnc1)O2` the outcome was “inactive”.
With `C[C@@H]1CN([C@@H](C)CO)C(=O)Cc2cc(NC(=O)CCN3CCOCC3)ccc2O[C@@H]1CN(C)C(=O)Nc1cccc2ccccc12` the outcome was “active”.
With `Cc1ccc(S(=O)(=O)CCN2CCC(C(F)(F)F)CC2)cc1` the outcome was “inactive”.
With `CCCN(C)C[C@@H]1OCc2cnnn2CCCC(=O)N([C@H](C)CO)C[C@@H]1C` the outcome was “inactive”.
For `O=C(CSc1nc(O)cc(=O)n1-c1ccccc1F)Nc1ccc(Cl)cc1Cl`, the outcome was “inactive”.
In the case of `C[C@@H]1CN([C@@H](C)CO)S(=O)(=O)c2ccc(C3=CCCC3)cc2O[C@@H]1CN(C)Cc1ccncc1`, the outcome is reported as “inactive”.
For `O=C(CSc1nnnn1-c1ccccc1)Nc1ccccc1C(=O)c1ccccc1`, the outcome was “inactive”.
With `C[C@@H]1CN([C@H](C)CO)C(=O)c2cc(-c3ccncc3)cnc2O[C@H]1CN(C)C` the outcome was “inactive”.
`Cc1ccccc1-c1cnc2c(c1)C(=O)N([C@@H](C)CO)C[C@@H](C)[C@@H](CN(C)CC1CCOCC1)O2` was tested, and the outcome was “inactive”.
For `C[C@H](CO)N1C[C@H](C)[C@H](CN(C)C(=O)c2ccncc2)Oc2cc(C#CC3(O)CCCC3)ccc2S1(=O)=O`, the outcome was “inactive”.
With `CCC(=O)N[C@H]1C=C[C@@H](CC(=O)NCC2CCCCC2)O[C@H]1CO` the outcome was “inactive”.
`CN(C)c1ccc2c(c1)[C@@H]1C[C@@H](CC(=O)NCc3ccccn3)O[C@H](CO)[C@@H]1O2` was tested, and the outcome was “inactive”.
`C[C@@H](O)C#Cc1cnc2c(c1)C(=O)N([C@@H](C)CO)C[C@H](C)[C@@H](CN(C)CC1CCCCC1)O2` was tested, and the outcome was “inactive”.
In the case of `COC(=O)C[C@@H]1C[C@H]2c3cc(NC(=O)NC4CCCC4)ccc3O[C@H]2[C@H](CO)O1`, the outcome is reported as “inactive”.
`O=C(C[C@@H]1C=C[C@@H](NC(=O)c2cccnc2)[C@H](CO)O1)NCCN1CCCCC1` was tested, and the outcome was “inactive”.
In the case of `C[C@@H]1CN([C@@H](C)CO)C(=O)c2cc(Br)cnc2O[C@@H]1CN(C)C(=O)C1CCCCC1`, the outcome is reported as “inactive”.
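Further: a binder raises fluorescence above local background on the spot.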
